Reference: PubChem BioAssay (NCATS)
Inconclusive results are not listed. A number with no mark means an inactive call. Active and inactive are the calls of the source. The call rests on the fitted dose curve; in most records, active means well fitted inhibition curve with a large enough effect; inconclusive means small, poorly fitted or top-dose-only effect; inactive means flat fitted curve, though single readings scatter.

The compounds below were run against Phospholipid hydroperoxide glutathione peroxidase GPX4 (Homo sapiens) (UniProt P36969) (assay: Primary qHTS Assay for Inhibitors of Recombinant Selenoprotein Glutathione Peroxidase 4 (GPX4) (AID 1845192; further: nearly all actives have a fitted effect of over 65% in size)). Conditions: recombinant GPX4, GR-coupled NADPH fluorescence, 15 min; series mostly up to 50 µM; activity change, negative = inhibition: at the top concentration.
Chain of Phospholipid hydroperoxide glutathione peroxidase GPX4 (Homo sapiens) (P36969 whole entry, looked up): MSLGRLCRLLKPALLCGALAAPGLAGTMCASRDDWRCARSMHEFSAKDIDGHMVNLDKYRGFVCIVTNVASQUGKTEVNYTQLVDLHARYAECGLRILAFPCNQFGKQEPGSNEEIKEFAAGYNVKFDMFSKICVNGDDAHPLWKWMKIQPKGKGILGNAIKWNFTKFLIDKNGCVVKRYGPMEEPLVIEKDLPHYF
From the text: Assay Provider: Elias S.J. Arner MD PhD.
Department of Medical Biochemistry and Biophysics
Karolinska Institutet, Solna, Stockholm, Sweden
Selenoprotein glutathione peroxidases (GPX), like the ubiquitously expressed GPX1 and the ferroptosis modulator GPX4, enact their antioxidant activities by reducing hydroperoxides using glutathione. […] GPX1 and GPX4 inhibitors have thus shown promise as anti-cancer agents. Existing inhibitors are often promiscuous, or modulate GPX activity only indirectly, so novel direct inhibitors identified through screening against GPX1 and GPX4 could be valuable. Here, we developed optimized glutathione reductase (GR)-coupled GPX assays for the biochemical high-throughput screen (HTS) of almost 12,000 compounds with known mechanisms of action. Initial hits were triaged using a GR counter-screen, assessed for isoform specificity using a separate GPX2 assay, and were assessed for general selenocysteine-targeting activity using a thioredoxin reductase (TXNRD1) assay. With this suite of assays, we identified novel GPX1/GPX2- and GPX4-specific inhibitors and can here present a validated pipeline for future discovery research for selenoprotein-targeting agents.
SEQUENCE No. (e.g., 1, 2, 3, etc.); […] (e.g., Cells, Incubation, Reagent, etc.); VALUE; DESCRIPTION.
1; Reagent 1; 3 uL; 333.33 nM GPx4 enzyme or no enzyme control in 1536-well, black, solid Greiner assay plate.
2; Compound; 25 nL; Kalypsis pin tool (Wako USA) equipped with a 1536-well pin head.
3; Incubation; 30 min; room temperature.
4; Reagent 2; 1 uL; 500 nM GR, 5 mM GSH, 2.5 mM NADPH solution
5; Reagent 3; 1 uL; 2.5 mM CHP in 50% EtOH.
6; Detection; Fluorescence; ViewLux microplate reader, excitation 340 nm and emission 450 nm.
7; Incubation; 15 min; room temperature.
8; Detection; Fluorescence; ViewLux microplate reader, excitation 340 nm and emission 450 nm.
NOTES (numbers refer to Sequence numbers above)
1. 3 µL of 333.33 nM GPX4 and 0.016% BSA in assay buffer (50 mM Tris-HCl, 2 mM EDTA (pH 7.5), 150 mM NaCl) was added to columns 3-48 of 1536-well plates using a BioRAPTR Flying Reagent Dispenser (Let's Go Robotics (LGR), Carlsbad, CA). A no-enzyme control (0.01% BSA in TES assay buffer) was added to columns 1-2.
2. 25 nL, library and DMSO controls were added to each well with a pin tool (Kalypsys).
3. The assay plates were incubated for 30 minutes at room temperature.
4. 1 µL of master mix (500 nM glutathione reductase (GR), 5 mM reduced glutathione (GSH), 2.5 mM NADPH in assay buffer) was added.
5. 1 µL of cumene hydroperoxide (CHP) ([2.5 mM] in 50% EtOH) was then added within 5 minutes to initiate the reaction. Final concentrations were: 200 nM GPX4, 1 mM GSH, 0.5 mM CHP, 0.5 mM NADPH, 100 nM GR, 0.01% BSA.
6. Initial fluorescence readout (t=0) at 340/450 nm was measured using a ViewLux multimodal detector (PerkinElmer, Waltham, MA).
8. Endpoint fluorescence readout (t=15) at 340/450 nm was measured 15 min after room temperature incubation.
On the % scale 0 is the no-effect control and ±100 the full control effect; potency means the concentration at half of the fitted maximal effect.

| Compound | activity change, negative = inhibition | Potency | outcome |
| --- | --- | --- | --- |
| C/C(=C\Cc1c(O)c(Cl)c(C)c(C=O)c1O)CC/C=C(\C)[C@H]1CC(=O)C(C)(C)O1 | -22.5% [at 27.8 µM] |  |  |
| COC1C(OC(=O)/C=C/C=C/C=C/C=C/C(=O)O)CCC2(CO2)C1C1(C)OC1CC=C(C)C (stereo not given) | -23.6% [at 27.8 µM] |  |  |
| NC(=O)c1ccccc1Nc1ccnc(Nc2cccc(O)c2)n1 | -1.82% |  |  |
| O=C(Nc1ccc(C(O)(C(F)(F)F)C(F)(F)F)cc1)c1ccc(C(F)(F)F)cc1 | 3.79% |  |  |
| Cc1c(Cl)cccc1S(=O)(=O)Nc1nc(NCCc2ccccc2)nc2c1CN(Cc1ccccc1)CC2 | -19.3% |  |  |
| N#Cc1cccc(C(=O)Nc2cc(-c3ccccc3)nn2-c2ccccc2)c1 | 0.837% |  |  |
| Cn1ncc(Cl)c1-c1cc(C(=O)N[C@H](CN)Cc2ccc(F)c(F)c2)oc1Cl | 1.44% |  |  |
| COCC(c1ccc(C(F)(F)F)cc1)N1CCN(C2(C)CCN(C(=O)c3c(C)ncnc3C)CC2)CC1C (stereo not given) | 11.7% |  |  |
| Cc1cc2c(N3CCCC3)nc(N3CCCC3)nc2n1C | -13.1% |  |  |
| CN(C)CCC(CSc1ccccc1)Nc1ccc(S(=O)(=O)NC(=O)c2ccc(N3CCN(Cc4ccccc4-c4ccc(Cl)cc4)CC3)cc2)cc1[N+](=O)[O-] (stereo not given) | -24.2% |  |  |
| Fc1ccc(N2CCCCC2)c(NC(=S)c2ccncc2)c1 | -11.3% |  |  |
| CCCCC1CCN(CCCN2C(=O)CCc3ccccc32)CC1 | -1.44% |  |  |
| c1cc(NC2CCNCC2)nc(-c2cnc3ccccn23)c1 |  | 16.1 µM (active) |  |
| CNC1CN(c2ccc3c(=O)c(C(=O)O)cn(-c4nccs4)c3n2)CC1OC (stereo not given) | -2.33% [at 9.73 µM] |  |  |
| O=C(Nc1ccc2[nH]c(=O)oc2c1)C(=O)N1CCC(Cc2ccc(F)cc2)CC1 | -6.86% |  |  |
| CC(C)c1ccccc1OC(=O)NCCc1ccc2ccccc2c1 | 4.03% |  |  |
| COc1ccc(N2CCN(C(=O)c3cc4c(s3)-c3ccccc3S(=O)(=O)C4)CC2)cc1 | -3.7% |  |  |
| C/C=C(\C)C(=O)O[C@H]1C=CC(=O)O[C@H]1/C=C/[C@@H](O)[C@H](C)O | -3.1% |  |  |
| CC(=O)O[C@]1(C(C)=O)CC[C@H]2[C@@H]3CCC4=CC(=O)CCC4=C3[C@@H](c3ccc(N(C)C)cc3)C[C@@]21C | -11.5% |  |  |
| CCOc1cc(C(C)(C)C)ccc1C1=NC(C)(c2ccc(Cl)cc2)C(C)(c2ccc(Cl)cc2)N1C(=O)N1CCN(CCCS(C)(=O)=O)CC1 (stereo not given) | -18.7% |  |  |

| Compound | activity change, negative = inhibition | Potency | outcome |
| --- | --- | --- | --- |
| Cc1cc(-c2cnc(N)c3c(-c4ccc5scnc5c4)csc23)n(C)n1 | 4.28% |  |  |
| CC(=O)NC(C(=O)O[C@H]1CCC(C)(C)[C@@H]2CC=C3C(=O)OCC3(O)[C@@]12C)C(C)C (stereo not given in full) | -1.41% [at 27.8 µM] |  |  |
| O=C(Nc1ccc(CN2CCOCC2)cc1)c1ccc(-c2cccc(Cl)c2)o1 | -12.1% |  |  |
| C[C@@H](N[C@H]1CCCC[C@@H]1NC(=O)c1ccc(Cl)cc1)c1cccc2ccccc12 | -15.1% |  |  |
| C=C(NC(=O)C(=C)NC(=O)c1csc(C2=NC3c4csc(n4)C4NC(=O)c5csc(n5)C(C(C)(O)C(C)O)NC(=O)C5CSC(=N5)/C(=C/C)NC(=O)C(C(C)O)NC(=O)c5csc(n5)C3(CC2)NC(=O)C(C)NC(=O)C(=C)NC(=O)C(C)NC(=O)C(C(C)CC)NC2C=Cc3c(C(C)O)cc(nc3C2O)C(=O)OC4C)n1)C(N)=O (stereo not given) | -17.8% |  |  |
| O=S(=O)(Cc1ccccc1)Nc1ccc(-c2ccc3c(cnn3-c3ccc(F)cc3)c2)c(C(F)(F)F)c1 | -6.17% |  |  |
| CC(C)c1cc2c(N3CCN(C4=NCC(C)(C)S4)CC3)ncnc2s1 | -4.34% |  |  |
| CCC(C)CNCC(=O)N1CCC2SC=CC2C1COc1cccc(C)c1 (stereo not given) | 2.84% |  |  |
| C=C1C(=O)O[C@H]2/C=C(/C)[C@@H](OC(C)=O)C/C=C(\C)C[C@@H](OC(=O)/C(=C/C)COC(=O)/C(=C/C)CO)[C@@H]12 | -5.8% [at 27.8 µM] |  |  |
| Cc1cc(-c2cc(OC(=O)c3ccccc3)ccc2Cl)cc2nnc(Nc3ccc(OCCN4CCCC4)cc3)nc12 |  |  | inactive [at 27.8 µM] |
| Cc1c(C(=O)NCc2cccnc2)nn(-c2ccc(Cl)cc2Cl)c1-c1ccc(Cl)cc1 | -7.7% |  |  |
| C=C[C@@]12COC(=O)C(=C)[C@@H]1[C@@H](O)[C@H](C(=C)C(=O)OC)[C@@H](O)C2 | -3.72% [at 27.8 µM] |  |  |
| CCCOc1ccc(CCc2nc3cc(-c4c(C)noc4C)ccc3n2CCN2CCOCC2)cc1 | -6.09% |  |  |
| Cc1cccc(-c2[nH]ncc2-c2ccc(F)c(-c3cnn(CCO)c3)c2)n1 |  |  | inactive |
| C=C(C(=O)O[C@H]1C/C(C)=C/CC/C(CO)=C/[C@H]2OC(=O)C(=C)[C@H]12)C(O)CO (stereo not given in full) | -2.19% [at 27.8 µM] |  |  |
| Cc1ccc(C)c(NC(=O)[C@@H]2CCCN2S(=O)(=O)c2cccc3cccnc23)c1 | -3% |  |  |
| Cc1cn(CCN2CCN(c3ccccc3-c3cc(C#N)cc(C(=O)NCCCN4CCCC4)c3)CC2)c2ccccc12 |  | inactive |  |
| Cc1cc(CS(=O)(=O)c2ccccc2)cc(OCc2ccc(CN3CCCC3CO)cc2)c1 (stereo not given) | -1.62% |  |  |
| CC(=O)OC1CC(O)(C(C)C)C2C(OC(=O)c3ccc(O)cc3)C=C(C)C(=O)CC12C (stereo not given) | -3.04% [at 27.8 µM] |  |  |
| O=C1Nc2nc(-c3c(O)cccc3OCC3CC3)cc([C@@H]3CCCNC3)c2CO1 |  | inactive |  |
